Compound activity deposited in PubChem by National Center for Advancing Translational Sciences (NCATS).
Cycloheximide cs = affects cycloheximide protein synthesis inhibition readout, counter-screen. cell reporter, cycloheximide protein synthesis inhibition counterscreen. max response, %. hit rate 12% among 300,000. AID 2314; in the data active = max response mostly above about 13%, no sharp cut-off; inactive = mostly below about 14%; also: read at 38.3 µM for the half of the compounds with a filed dose; 0% is about no effect
Pf growth 96h = inhibits malaria parasite growth, 96 h; hit rate 6.9% among 320,000; P. falciparum luciferase reporter growth, 96 h; AID 504834; Potency, µM (series often up to 28.7 µM), without a hit: top-dose activity change, negative = inhibition, actives largely listed as inhibitors; also: potency is read from the fitted curve at half-maximal effect; % is scaled to controls: 0 for no effect and ±100 for the full control effect
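P. falciparum expressing integrated firefly luciferase, in erythrocytes at 2% hematocrit, 0.05% parasitemia, incubated with compounds 96 h at 37 C, 5% CO2. Growth inhibition read as loss of luminescence; two-generation exposure targets delayed-death apicoplast inhibitors.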
Shiga inhibitor = Shiga toxin inhibition. Vero cells, Shiga toxin protein synthesis inhibition reporter. inhibition, % at 38.7 µM. hit rate 9.2% among 290,000. AID 2315; in the data active = inhibition mostly above about 28%, no sharp cut-off; inactive = mostly below about 43%; also: 0% is about no effect
HCV inhibitor = HCV inhibition | AID 651820 | hit rate 3.4% among 340,000 | Huh7.5.1 HCVcc-Cre infection, luciferase reporter, 44 h | Potency, µM (top dose mostly 41.8 µM), for inactives: at the highest dose activity change, negative = inhibition, usual class: inhibitors; also: potency is read from the fitted curve at half-maximal effect; % is scaled to controls: 0 for no effect and ±100 for the full control effect
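Whole-lifecycle infectious HCVcc-Cre system; cells 1,000/well, compound then virus (~0.5 moi) added 4 h after plating, 44 h culture. Luciferase read 15 sec following 15 min substrate incubation, room temp.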
HCMV inh = inhibitors of human cytomegalovirus. HFF cells, HCMV-luciferase reporter, 72 h; hits give low values. activity change, negative = inhibition, % at 57.5 µM. hit rate 4.5% among 410,000; in the data active = activity change below about -60%; inconclusive = no clear call, values can overlap the other calls; inactive = above about -39%; also: % is scaled to controls: 0 for no effect and ±100 for the full control effect
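Two compound doses tested in HFFs infected with HCMV-luciferase, MOI 1 PFU/cell, 72 h at 37C. Lysate luminescence read with OneGlo; data normalized against buffer-only and 10uM Salinomycin inhibitor controls.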
Pf growth 48h = P. falciparum growth inhibition at 48 hours (one generation) | Potency, µM (titrated, usually from 28.7 µM), for the others: at the top dose activity change, negative = inhibition, usual class: inhibitors | hit rate 5.9% among 310,000 | P. falciparum luciferase growth in erythrocytes, 48 h; also: potency is read from the fitted curve at half-maximal effect; % is scaled to controls: 0 for no effect and ±100 for the full control effect
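Here the parasites carry a stable luciferase gene and grow inside erythrocytes in Albumax-based RPMI medium with compound for one erythrocytic cycle. Activity is scored as loss of luminescent signal.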
HCV inh confirm = HCV inhibition, cherry-pick confirmation | shares compounds with HCV inhibitor | HCVcc-Cre infectious virus cell assay, luciferase, inhibition | Potency, µM (titrated, usually from 41.8 µM), for the others: top-dose activity, negative = inhibition, usual class: inhibitors | hit rate 78% among 640; also: potency is read from the fitted curve at half-maximal effect; nearly all actives have a fitted effect of over 80% in size
HCV host tox = toxic to HCV host cells, flagging false HCV inhibitors; shares compounds with HCV inhibitor; HCV host cell line cytotoxicity counterscreen; Potency, µM (top dose mostly 41.8 µM), for inactives: at the highest dose activity change, negative = cytotoxicity, hits mostly inhibitors; hit rate 22% among 640;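 also: potency is read from the fitted curve at half-maximal effect; 44 h compound exposure; % is scaled to controls: 0 for no effect and ±100 for the full control effect; nearly all actives have a fitted effect of over 55% in size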
* = called active by the depositor; i = inactive; ? = inconclusive; / = no result given. A selection: hits, their analogues and other compounds. The true share with any hit is near 21%. Unless noted, calls follow the shape of the dose curve; as a rule, active = well fitted curve in the direction sought with a large enough effect; inconclusive = small, poorly fitted or top-dose-only effect, or another doubt; inactive = no such curve, though single readings can be large; an effect the other way counts as inactive or inconclusive.

SMILES	Cycloheximide cs	Pf growth 96h	Shiga inhibitor	HCV inhibitor	HCMV inh	Pf growth 48h	HCV inh confirm	HCV host tox
COc1ccc(C(=O)Nc2cc(OC)cc3cccnc23)cc1	6.7	26.6%	4.2	?	138.1	34.7%	14.1µM*	4.5%
Cc1cc2nc(CN(Cc3ccccc3)Cc3nc4cc(C)c(C)cc4[nH]3)[nH]c2cc1C	/	/	/	/	-11.8	/	/	/
O=C(NC1CCCCC1)c1ccc(CS(=O)(=O)c2ccc(Cl)cc2)o1	-2.3	7.1%	-1.1	?	20.4	5.5%	/	/
O=C(Nc1nnc(SCCC2OCCO2)s1)C1CC(=O)N(c2ccccc2)C1 (stereo not given)	-2.4	?	-7.8	13.1%	36.1	-13.7%	/	/
CC(Sc1nncn1C)C(=O)Nc1ccc(Cl)cn1 (stereo not given)	-2.0	48.4%	-10.4	1.2%	-32.0	31.4%	/	/
COc1ccc(/C=C(\NC(=O)c2ccco2)C(=O)N2CCCCC2)cc1	-6.0	3.3%	-2.0	-8.5%	4.4	3.1%	/	/
O=C(NCCN1CCOCC1)c1ccc(Cl)c(Cl)c1	-2.8	34.2%	11.3	9.2%	28.4	?	/	/
Cc1ccnc(NC(=O)CCCOc2cc(=O)n(C)c3ccccc23)c1	16.0*	-12.0%	63.3	3.55µM*	-101.3*	-24.2%	7.91µM*	?
FC(F)(F)c1nc(-c2cccs2)ncc1-c1nnnn1-c1ccc(Cl)cc1	-2.1	22.6%	2.8	5.01µM*	-60.5*	/	6.28µM*	-94.3%
COc1ccc(NC(=O)/C(Cl)=C(/Cl)S(=O)Cc2ccccc2)cn1 (stereo not given)	47.7*	/	24.0	0.794µM*	-100.4*	14.7µM*	6.28µM*	6.28µM*
COc1cc2c(cc1NC(=O)C(Cl)Cl)-c1ccc(NC(=O)C(Cl)Cl)cc1C2	/	/	/	?	-67.8*	/	17.7µM*	?
CN1CCN(c2ccc(CNS(=O)(=O)Cc3cccc(C(F)(F)F)c3)cc2)CC1	-1.5	-22.0%	-8.6	5.62µM*	?	-25.9%	5.6µM*	2.5µM*
COc1cc(NC(=O)c2ccc(COc3ccccc3Br)o2)cc(OC)c1OC	5.7	16.6%	22.6	5.01µM*	20.3	?	11.2µM*	0.7%
Cc1ccc(NC(=O)c2cc3ccccc3oc2=O)cc1S(=O)(=O)N(C)C	0.3	i	-21.6	-9.4%	/	298.2%	/	/
COc1ccc(-c2ccc3oc(-c4ccc(OC)cc4)c(C#CCCO)c3c2)cc1	/	/	/	1.12µM*	17.7	/	2.23µM*	15.2%
CC#CCOC(=O)c1c(C)nc2sc3c(c2c1N)CCC(O)C3 (stereo not given)	/	?	/	7.08µM*	?	?	22.3µM*	?
CCOc1ccc(CCNC(=O)c2cc3sccc3n2C)cc1OCC	0.8	?	10.2	6.31µM*	-11.1	-10.8%	14.1µM*	?
COc1ccc(-c2nc(-c3ccccc3OC)no2)cc1OC	65.7*	-1.2%	161.8*	?	30.9	3.5%	22.3µM*	5.1%
Cc1ccc(-c2nc3ccccc3nc2Cl)cc1	7.5	20.9%	-2.0	2.6%	?	?	/	/
O=C(Nc1ncccn1)c1ccc([N+](=O)[O-])cc1	4.0	4.7%	6.5	29.6%	49.0	25.4%	/	/
CNc1nc(N/N=C/c2cc3c(cc2[N+](=O)[O-])OCO3)nc(Nc2ccccc2)n1	-2.3	-13.4%	-32.4	1µM*	-99.5*	2.62µM*	14.1µM*	31.5µM*
Cc1ccc(S(=O)(=O)NCC(=O)OCC(=O)NCc2cccs2)cc1	/	44.1%	/	?	-31.0	20.1%	/	/
S=C(c1ccc(-c2ccc(Cl)c(Cl)c2)o1)N1CCOCC1	62.3*	212.9%	95.6*	?	/	76.1%	14.1µM*	-18.5%
Clc1cccc2sc(N3CCN(c4ccccc4)CC3)nc12	16.8	-0.9%	18.9	-1.3%	23.3	48.7%	/	/
Fc1ccc(C(c2nnnn2Cc2cccs2)N2CCN(C3CCCC3)CC2)cc1 (stereo not given)	-2.2	/	-9.7	?	-8.9	?	-12.4%	-17.1%
SMILES	Cycloheximide cs	Pf growth 96h	Shiga inhibitor	HCV inhibitor	HCMV inh	Pf growth 48h	HCV inh confirm	HCV host tox
CCOC(=O)Nc1ccc(NCc2ccc(F)cc2)nc1N	/	6.75µM*	/	0.891µM*	-23.7	13.1µM*	-22.5%	16.2%
CN(C)S(=O)(=O)Nc1cccc(NC(=O)CC23CC4CC(CC(C4)C2)C3)c1	-1.9	-20.7%	-4.7	-17.9%	9.6	0.0%	/	/
COc1cc(/C=N/n2nnnc2Nc2ccccc2)cc(OC)c1OC	7.5	?	-2.0	?	/	?	?	12.1%
Cc1ccc(NC(=O)CC(=O)Nc2ccc(C)cc2C)c(C)c1	7.4	0.5%	2.8	-3.8%	0.4	8.0%	/	/
O=C(Nc1ccn(Cc2ccccc2F)n1)c1ccc(COc2ccc(Br)cc2)cc1	7.4	1.7%	14.3	6.31µM*	-102.9*	?	4.45µM*	-72.4%
O=C(CCc1nnc2n(Cc3ccc(Cl)cc3)c(=O)c3ccccc3n12)N1CCN(c2ccccn2)CC1	-1.7	?	-2.8	3.55µM*	/	?	3.96µM*	47.6%
CC(=O)c1cccc(NC(=O)c2cc(=O)[nH]c3ccc(S(=O)(=O)N4CCOCC4)cc23)c1	/	/	/	-0.9%	-10.6	/	/	/
Cc1cccc(C(=O)O/N=C2\CCSc3ccc(C)cc32)c1	-2.6	30.3%	-7.3	-0.1%	-5.7	8.7%	/	/
COCCCNCCOCCOc1ccccc1-c1ccccc1	-2.6	?	-3.3	7.94µM*	-35.8	-8.3%	?	?
Cc1ccccc1SCC(=O)OCC(=O)Nc1sccc1C(N)=O	5.8	-18.9%	-4.0	11.3%	-14.2	-3.9%	/	/
COC(=O)c1cn(-c2ccccc2)nc1-c1ccc(OC)c(OC)c1	1.7	13.3%	-4.1	7.94µM*	-7.0	39.1%	14.1µM*	50.0%
O=C1CC(c2cccc(Cl)c2)CC(O)=C1C=NC1CCCC1 (stereo not given)	-5.6	?	-14.6	-7.7%	-7.0	?	/	/
O=C(Nc1ccccc1C(=O)O)c1cc(S(=O)(=O)N2CCOCC2)c(Br)s1	8.4	?	16.8	2.2%	15.3	-5.4%	/	/
Cc1nn2c(NCCCN(C)C)c3c(nc2c1-c1ccccc1)CCCC3	-2.0	8.28µM*	-3.4	2µM*	-20.3	14.7µM*	7.05µM*	5.9%
COc1cccc(CN2CC(C(=O)NCCn3ccc(C)n3)CCC2=O)c1 (stereo not given)	9.1	?	-8.2	7.9%	24.4	0.4%	/	/
COc1ccc(CN2CCC(N(CCc3ccccc3)Cc3ccccc3)CC2)c(OC)c1	-3.7	135.6%	-15.4	2.51µM*	-99.3*	?	7.05µM*	?
Cc1cc(/C=N/NC(=O)c2ccccc2F)c(C)n1-c1ccccc1	25.4*	-14.7%	67.3*	7.94µM*	?	251.9%	?	-21.8%
